Measured values from PubChem BioAssay AID1851 (National Center for Advancing Translational Sciences (NCATS), 2009).
Screen size: about 16,000 compounds; about 5,100 (32%) were called active. Not shown: some 25% with an inconclusive outcome. Some of the results follow. A number with no mark means an inactive call. The call rests on the fitted dose curve; in most records, active means well fitted curve in the direction sought with a large enough effect; inconclusive means small, poorly fitted or top-dose-only effect, or effect the other way; inactive means no such curve, though single readings can be large or run the other way.

molecular target: Cytochrome P450 3A4 (Homo sapiens) (UniProt P08684); experiment: Cytochrome panel assay with activity outcomes; details: recombinant CYP, pro-luciferin dealkylation, luminescence, p450-cyp3a4; series mostly up to 57.1 µM
Sequence (P08684 whole entry, looked up): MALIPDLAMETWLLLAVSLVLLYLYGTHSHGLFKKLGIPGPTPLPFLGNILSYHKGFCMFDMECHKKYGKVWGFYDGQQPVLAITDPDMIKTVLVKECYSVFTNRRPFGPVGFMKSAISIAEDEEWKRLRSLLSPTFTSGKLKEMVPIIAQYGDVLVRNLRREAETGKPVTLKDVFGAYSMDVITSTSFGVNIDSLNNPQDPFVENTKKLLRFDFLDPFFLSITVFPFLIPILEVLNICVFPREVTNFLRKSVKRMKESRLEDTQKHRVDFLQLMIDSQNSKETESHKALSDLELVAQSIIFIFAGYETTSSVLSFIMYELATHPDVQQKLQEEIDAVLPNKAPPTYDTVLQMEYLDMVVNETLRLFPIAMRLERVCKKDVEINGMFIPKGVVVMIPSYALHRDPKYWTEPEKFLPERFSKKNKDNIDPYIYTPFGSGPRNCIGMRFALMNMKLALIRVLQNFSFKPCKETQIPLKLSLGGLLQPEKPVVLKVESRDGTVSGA
On the % scale 0 is the no-effect control and ±100 the full control effect.

Row | SMILES | AC50 | activity, negative = inhibition
1 | Cc1cc2nnc(SCC(=O)OC(C)C)n2c2ccccc12 | inactive | –
2 | CCc1cc(C(=O)OC)c(NC(=O)CCCC(=O)O)s1 | inactive | –
3 | O=C(C[C@@H]1C=Cc2ccccc2N1C(=O)c1ccccc1)c1ccccc1 | 3.98 µM (active) | –
4 | Cc1ccc(N(CC(N)=O)C2SC(=O)N(Cc3cccc(C(=O)O)c3)C2=O)cc1 (centres undefined) | inactive | –
5 | Cc1ccc(C(C(=O)NC2CCCCC2)N(CC2CCCO2)C(=O)CNC(=O)c2cccs2)cc1 (centres undefined) | 4.47 µM (active) | –
6 | CSc1nc(Oc2ccc(F)cc2)c2ccccc2n1 | inactive | –
7 | Cn1c(CNC(=O)Nc2ccccc2)nnc1SCc1ccccc1 | 14.1 µM (active) | –
8 | CC(C)CO[C@H](c1ccc2c(c1)OCO2)[C@H](C)Br | 3.16 µM (active) | –
9 | Cc1ccc(S(=O)(=O)O[C@@H]2[C@H]([C@@H]3COC(C)(C)O3)O[C@H]3OC(C)(C)O[C@@H]32)cc1 | – | -4.72% [at 11.4 µM]
10 | Cc1ccc(S(=O)(=O)N(Cc2ccccc2)c2ccccc2C(=O)NCc2ccco2)cc1 | 2.51 µM (active) | –
11 | COc1ccc2oc(-c3ccc(C)c(NC(=O)c4ccc(N5CCOCC5)c([N+](=O)[O-])c4)c3)nc2c1 | 6.31 µM (active) | –
12 | COc1ccc(C(=O)Nn2cnc3ccccc3c2=O)c(OC)c1 | 25.1 µM (active) | –
13 | CSc1c(-c2ccccc2)nc2ccc(Cl)cc2c1C(=O)O | inactive | –
14 | CC(C)CC(=O)Nc1ccc2c(c1)oc1ccccc12 | inactive | –
15 | Cc1cccn2c(/C=N/OCc3ccc(F)cc3)c(-c3ccc(Cl)cc3)nc12 | inactive | –
16 | Cc1cc(C=O)c(C)n1-c1ccc(N2CCCCC2)c([N+](=O)[O-])c1 | inactive | –
17 | O=C(Nc1ccccc1)N1CCCC2(CCN(C(=O)c3cc(C(F)(F)F)cc(C(F)(F)F)c3)CC2)C1 | 15.8 µM (active) | –
18 | c1ccc(C(c2ccccc2)N2CCCC3(CCNCC3)C2)cc1 | 1.26 µM (active) | –
19 | CO[C@H]1COC(=O)CCC[C@H](C)[C@H](OC)COC(=O)C/C=C\[C@@H]1C | – | -29.6% [at 11.4 µM]
20 | Cc1ccccc1C(=O)Nc1cccc(NC(=S)NC(=O)c2cccs2)c1 | 3.55 µM (active) | –
21 | CCOc1cc(CN2CCN(c3ccc(C(C)=O)cc3)CC2)ccc1OC | inactive | –
22 | COC(=O)c1ccc(NC(=O)c2cc3sccc3n2C)cc1 | inactive | –
23 | O=C(Nc1cccc2ncccc12)c1ccc(-c2ccc(Br)cc2)o1 | 2.82 µM (active) | –
24 | O=C(O)c1ccccc1N[C@H](c1ccccc1)c1ccc2cccnc2c1O | – | -13.5% [at 11.4 µM]
25 | O=C(O)[C@H]1C[C@@H](CP(=O)(O)O)CCN1 | inactive | –

Row | SMILES | AC50 | activity, negative = inhibition
26 | O=S(=O)(c1ccccc1)N1N=C(c2cccs2)CC1c1ccc(Br)cc1 (centres undefined) | 2 µM (active) | –
27 | COc1ccc(O[C@H]2C=C[C@@H](c3ccccc3)O[C@@H]2CO/N=C\[C@@H](C)[C@H](OCc2ccccc2)C(C)C)cc1 | 3.98 µM (active) | –
28 | CO[C@H]1COC(=O)[C@@H](CCSC)NC(=O)C/C=C\[C@@H](C)[C@H](OC)COC(=O)[C@@H](OCc2ccccc2)/C=C\[C@@H]1C | – | -27.8% [at 11.4 µM]
29 | CCSc1nc2ccccc2n1C(=O)/C=C\c1ccc(OC)c(OC)c1 | 20 µM (active) | –
30 | COc1ccc(CNC(=O)c2cnc(C)cn2)cc1 | 2 µM (active) | –
31 | CC1(C)OCC([C@H](O)C2=CCCCC2=O)CO1 | – | -7.04% [at 11.4 µM]
32 | OC[C@H]1O[C@H](n2cnc3c(NC4CCCC4)nc(Cl)nc32)[C@@H](O)[C@@H]1O | inactive | –
33 | Cc1ccc(S(=O)(=O)N2CCN(C(=O)CN3CCN(C)CC3)C2)cc1 | inactive | –
34 | COc1ccc(S(=O)(=O)N2CCCN(CC(=O)Nc3ccc(OC)c(Cl)c3)CC2)cc1 | 7.94 µM (active) | –
35 | O=C(Nc1ccccc1)N1CC[C@@]2(CCCN(C(=O)c3ccco3)C2)C1 | inactive | –
36 | CN1CCN(c2ncc3nc(-c4cc(F)cc(F)c4)c(=O)n(C)c3n2)CC1 | inactive | –
37 | CN(C)CC[C@H](c1ccc(Cl)cc1)c1ccccn1 | inactive | –
38 | N#Cc1ccccc1Sc1ccccc1N | 17.8 µM (active) | –
39 | COCCn1c(=O)c(-c2cccc(C#N)c2)nc2cnc(N(C)C)nc21 | inactive | –
40 | COCCn1c(=O)c(-c2cn(C)c3ccccc23)nc2cnc(Oc3ccccc3)nc21 | 3.16 µM (active) | –
41 | CN(C)C(=O)c1ccc(-c2nccc(NCc3cccnc3)n2)cc1 | 15.8 µM (active) | –
42 | Cn1nc(C(F)(F)F)c(C(=O)Nc2ccc(F)cc2F)c1Sc1cccc(C(F)(F)F)c1 | 6.31 µM (active) | –
43 | O=C(c1ccco1)N1CCC2(CCCN(Cc3ccncc3)C2)CC1 | 5.01 µM (active) | –
44 | O=c1[nH]c(SCc2c(Cl)c(Cl)c(Cl)c(Cl)c2Cl)nc(=S)[nH]1 | 3.16 µM (active) | –
45 | CCOC(=O)c1cncc(C(=O)O)c1 | – | 1.77% [at 2.29 µM]
46 | N#CCCn1c(=O)c(-c2ccc(F)cc2)nc2cnc(Oc3cccc(Cl)c3)nc21 | inactive | –
47 | CN1CCN(C2CC(=O)N(Cc3ccc(N4CCCC4=O)cc3)C2=O)CC1 (centres undefined) | inactive | –
48 | O=C(O)[C@@H](O)[C@@H](O)[C@H](O)[C@H](O)CO | – | -3.9% [at 11.4 µM]
49 | COc1ccc(-c2noc(CCCC(=O)NCCc3ccccc3)n2)cc1OC | 11.2 µM (active) | –
50 | Cc1noc(C)c1C(=O)N1CCC2(CCN(C(=O)NC(C)C)CC2)CC1 | inactive | –

Row | SMILES | AC50 | activity, negative = inhibition
51 | COc1ccccc1NC(=O)c1nn(-c2cccc(C(F)(F)F)c2)ccc1=O | 20 µM (active) | –
52 | CC1(C)CC(=O)C(C(c2cccc(O)c2O)C2C(=O)CC(C)(C)CC2=O)C(=O)C1 | – | -5.88% [at 11.4 µM]
53 | O=C(O)c1c(-c2c3ccc(=O)cc-3oc3cc(O)ccc23)cc2ccccc2c1-c1ccccc1 | – | -8.67% [at 11.4 µM]
54 | Cn1c(C(=O)NCC2CCCO2)cc2c(=O)n3ccccc3nc21 (centres undefined) | inactive | –
55 | CCOC(=O)c1ccc(Nc2nc(-c3cccnc3)nc3ccccc23)cc1 | 11.2 µM (active) | –
56 | COc1ccc2c(c1)OC1=C(C(=O)CCC1)C2C1=C(O)CCCC1=O (centres undefined) | inactive | –
57 | CC(CCc1ccccc1)NS(=O)(=O)c1ccccc1 (centres undefined) | inactive | –
58 | COc1cccc(NC(=S)NN2CCN(C)CC2)c1 | inactive | –
59 | Cc1ccc(N=Nc2c(O)ccc3cc(S(=O)(=O)O)ccc23)cc1 | – | -19% [at 11.4 µM]
60 | O=C(O)c1ccc(/C=N\N=C2c3ccccc3-c3ccccc32)cc1 | – | -15.1% [at 11.4 µM]
61 | COCC(=O)N1CCC2(CCCN(C(=O)Nc3ccccc3)C2)CC1 | inactive | –
62 | COc1ccc(C(C(=O)NC2CCCC2)N(C(=O)c2snc(-c3ccc(F)cc3)c2N)c2ccccc2)cc1 (centres undefined) | – | -12% [at 2.29 µM]
63 | Nc1nc(N)[n+]([O-])c(N)c1NCO | – | -2.59% [at 11.4 µM]
64 | O=C(O)[C@H]1CN(CCCP(=O)(O)O)CCN1 | inactive | –
65 | CCOC(=O)C(NC(C)=O)C(=O)O (centres undefined) | inactive | –
66 | Cc1ccc(NC(=S)Nc2nc(CC(=O)Nc3ccccc3)cs2)cc1 | 6.31 µM (active) | –
67 | COc1nccc(-c2c(-c3ccc(F)cc3)ncn2C2CCC(O)CC2)n1 (centres undefined) | inactive | –
68 | COC(=O)c1ccccc1NC(=O)c1cc2nc(C3CC3)cc(C(F)(F)F)n2n1 | inactive | –
69 | O=C(CCCn1cnc([N+](=O)[O-])n1)Nc1ccc(Cl)c(Cl)c1 | 14.1 µM (active) | –
70 | O=C(CSc1nnc(-c2ccco2)n1-c1ccccc1)NCc1ccco1 | 15.8 µM (active) | –
71 | O=c1c(-c2cc(F)cc(F)c2)nc2cnc(N3CCNCC3)nc2n1Cc1cccs1 | 10 µM (active) | –
72 | Cc1ccc(OCC(=O)NNC(=O)CCc2ccccc2)cc1 | inactive | –
73 | COc1ccc(-c2nc(-c3ccccc3)c(-c3cc([N+](=O)[O-])ccc3C)[nH]2)cc1O | 5.01 µM (active) | –
74 | Cc1cc(=O)n2c3ccccc3n(CC(O)CN3CCCCC3)c2c1C#N (centres undefined) | inactive | –
75 | CC(CCc1ccccc1)NC(=O)C(=O)NCCO (centres undefined) | inactive | –

Row | SMILES | AC50 | activity, negative = inhibition
76 | COc1ccc(S(=O)(=O)Nc2ccc(F)cc2)c(C)c1C | 10 µM (active) | –
77 | CC[C@H](NC(C)C)[C@H](O)c1ccc(O)c2[nH]c(=O)ccc12 | inactive | –
78 | COC1(OC)N=C(NC(=O)Nc2ccccc2)C2(C#N)C(c3ccccc3)C12C#N (centres undefined) | inactive | –
79 | C=CCSc1nc(Oc2ccccc2)c2sccc2n1 | 10 µM (active) | –
80 | CC[n+]1c(P(=O)([O-])c2ccccc2)[nH]c2ccccc21 | – | -3.39% [at 2.29 µM]
81 | COc1ccc(-n2c(=O)c(CCc3ccccc3)nc3cnc(N4CCOCC4)nc32)cc1 | 12.6 µM (active) | –
82 | CCOC(=O)c1c(NC(=O)CCC(=O)N2CCOCC2)sc2c1CC(C)(C)OC2 | 12.6 µM (active) | –
83 | Nc1ccn([C@@H]2CC[C@H](CO)O2)c(=O)n1 | inactive | –
84 | CSc1ccc2nnc(-c3cccc(F)c3)n2n1 | inactive | –
85 | COCCNc1ncncc1-c1c(C)noc1C | 5.01 µM (active) | –
86 | CCCCC[C@H](O)c1cccc(OCc2ccc3ccccc3n2)c1 | 12.6 µM (active) | –
87 | COc1cc(Cn2cnnn2)ccc1O | inactive | –
88 | CN1CCN(c2ncc3nc(CCc4ccccc4)c(=O)n(Cc4ccc(F)cc4)c3n2)CC1 | 5.01 µM (active) | –
89 | O=c1c(-c2ccc(F)cc2)nc2cnc(N3CCOCC3)nc2n1C1CC1 | inactive | –
90 | Cc1ccc(CSc2nnc(C(F)(F)F)n2Cc2ccc(F)cc2)cc1 | 3.16 µM (active) | –
91 | Cc1ccccc1-c1nc(NCc2cccnc2)c2ccccc2n1 | 0.501 µM (active) | –
92 | COc1ccccc1-c1cncnc1NCc1cnc(C)cn1 | 1.26 µM (active) | –
93 | O=c1cnc2cnc(Nc3ccccc3)nc2n1CCc1ccccc1 | inactive | –
94 | CN(C)c1ccc(NC(=O)c2cccc(N3C(=O)C4C5C=CC(C5)C4C3=O)c2)cc1 (centres undefined) | inactive | –
95 | CN(C)CCN(c1ccccn1)c1ccccn1 | – | -13.9% [at 11.4 µM]
96 | Nc1cc(Cl)ccc1Oc1ccc(Cl)cc1 | inactive | –
97 | COc1ccc2[nH]cc(CCNc3cc(-c4ccccc4C(F)(F)F)ncn3)c2c1 | 5.01 µM (active) | –
98 | CCC/C=C(\CCC)C(NS(=O)(=O)c1ccccc1)c1ccc(C(F)(F)F)cc1 (centres undefined) | 6.31 µM (active) | –
99 | COc1ccccc1OCCOc1ccc(/C=C2/C(=N)N3OC(C)=CC3=NC2=O)cc1OC | inactive | –
